We go through eight compounds from PubChem BioAssay (EPA / NIEHS).

Inconclusive results are not listed. Active and inactive are the calls of the source. Rule for the calls: active = hit-call score of the fitted dose curve at least 0.9, where 1 is the maximum; inconclusive = response in the unintended direction; inactive = score below 0.9.

Assay [1] concerns the target human Retinoic Acid Receptor beta (RARb), RARB (gene 5915) (UniProt P10826). The experiment in a line: ATG_RARb_TRANS: Attagene TRANS-FACTORIAL HepG2 Assay for human Retinoic Acid Receptor beta (AID 2283004). An outline of the steps: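 Readout is reporter mRNA induction: RNA reverse-transcribed, PCR-amplified, FAM-labelled, HpaI-cut and resolved by capillary electrophoresis. Transiently transfected HepG2 cells carrying exogenous NR–Gal4 chimeras were dosed for 24 h; activity fitted upward relative to DMSO.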

The target in assay [2] is Retinoic acid receptor alpha (Homo sapiens) (UniProt P10276). The experiment in a line: ATG_RARa_TRANS: Attagene TRANS-FACTORIAL HepG2 Assay for human Retinoic Acid Receptor alpha (RARa) (AID 2283005). An outline of the steps:
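Reporter transcripts, measured by RT-PCR with fluorescent labeling and capillary electrophoresis after 24 h dosing, reflect activity of an exogenous human RARa–GAL4 fusion in transiently transfected HepG2. Fitted for increase relative to DMSO.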

The target in assay [3] is Peroxisome proliferator-activated receptor gamma (Homo sapiens) (UniProt P37231). Nature of the assay: ATG_PPARg_TRANS: Attagene TRANS-FACTORIAL HepG2 Assay for human Peroxisome Proliferator-activated Receptor-gamma (PPARg) (AID 2283007). Summed up:
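HepG2 cells are transiently transfected with GAL4-UAS reporter units driven by chimeric NR-Gal4 fusions and dosed for 24 h. Reporter mRNA is quantified by RT-PCR, 6-FAM labelling, HpaI digestion and capillary electrophoresis. Induction is scored against DMSO.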

Assay [4] deals with Nuclear receptor subfamily 1 group I member 2 (Homo sapiens) (UniProt O75469). Nature of the assay: ATG_PXR_TRANS: Attagene TRANS-FACTORIAL HepG2 Assay for human Pregnane X Receptor (PXR) (AID 2283008). Summed up: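 Multiplexed TRANS reporter panel in HepG2; this component tracks PXR-Gal4-driven reporter mRNA after 24 h dosing, measured by RT-PCR with capillary electrophoresis fluorescence, fitted against DMSO.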
Sequence of Nuclear receptor subfamily 1 group I member 2 (Homo sapiens) (O75469 whole entry, looked up, the tested form may be a part): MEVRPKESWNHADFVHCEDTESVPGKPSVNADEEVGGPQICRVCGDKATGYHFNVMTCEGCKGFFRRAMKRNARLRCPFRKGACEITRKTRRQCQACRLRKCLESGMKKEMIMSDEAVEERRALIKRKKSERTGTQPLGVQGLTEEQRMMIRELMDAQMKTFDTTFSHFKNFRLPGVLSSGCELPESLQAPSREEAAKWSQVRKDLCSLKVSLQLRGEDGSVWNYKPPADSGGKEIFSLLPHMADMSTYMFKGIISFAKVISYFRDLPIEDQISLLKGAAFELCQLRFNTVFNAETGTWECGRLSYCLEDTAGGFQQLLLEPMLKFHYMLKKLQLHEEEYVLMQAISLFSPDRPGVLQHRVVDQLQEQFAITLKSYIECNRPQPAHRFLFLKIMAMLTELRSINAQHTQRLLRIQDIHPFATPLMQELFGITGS

For assay [5], the target named is human Retinoic Acid Receptor gamma (RARg), RARG (gene 5916) (UniProt P13631). The experiment in a line: ATG_RARg_TRANS: Attagene TRANS-FACTORIAL HepG2 Assay for human Retinoic Acid Receptor gamma (RARg) (AID 2283009). An outline of the steps: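 Readout: reporter transcript levels via RT-PCR, 6-FAM primer-extension labelling, HpaI digestion and capillary electrophoresis. Cells: HepG2 carrying transfected RARg-GAL4 chimera plus UAS reporter set. Dosing 24 h; DMSO negative control.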
Sequence of human Retinoic Acid Receptor gamma (RARg), RARG (gene 5916) (P13631 whole entry, looked up, the tested form may be a part): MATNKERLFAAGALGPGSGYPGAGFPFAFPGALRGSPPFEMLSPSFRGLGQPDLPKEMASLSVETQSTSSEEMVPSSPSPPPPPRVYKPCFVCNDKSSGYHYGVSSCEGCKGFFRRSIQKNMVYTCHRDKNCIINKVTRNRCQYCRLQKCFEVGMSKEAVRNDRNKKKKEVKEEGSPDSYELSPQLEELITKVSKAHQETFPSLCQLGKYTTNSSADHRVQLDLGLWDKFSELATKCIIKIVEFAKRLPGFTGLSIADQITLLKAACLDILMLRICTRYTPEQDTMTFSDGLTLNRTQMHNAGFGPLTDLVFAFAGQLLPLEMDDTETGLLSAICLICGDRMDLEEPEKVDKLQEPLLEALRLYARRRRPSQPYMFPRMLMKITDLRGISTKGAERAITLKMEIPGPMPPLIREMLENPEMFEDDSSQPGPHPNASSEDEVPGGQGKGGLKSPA

The target in assay [6] is human Peroxisome Proliferator-activated Receptor alpha (PPARa), PPARA (gene 5465) (UniProt Q07869). Nature of the assay: ATG_PPARa_TRANS: Attagene TRANS-FACTORIAL HepG2 Assay for human Peroxisome Proliferator-activated Receptor alpha (PPARa) (AID 2283001). Summed up: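 Transfected HepG2 cells treated with test chemical for 24 h. RNA isolated, reverse-transcribed with oligo(dT), PCR-amplified, FAM-labelled and HpaI-digested. Fragments sized by capillary electrophoresis; gain-of-signal fit relative to DMSO.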
Sequence of human Peroxisome Proliferator-activated Receptor alpha (PPARa), PPARA (gene 5465) (Q07869 whole entry, looked up, the tested form may be a part): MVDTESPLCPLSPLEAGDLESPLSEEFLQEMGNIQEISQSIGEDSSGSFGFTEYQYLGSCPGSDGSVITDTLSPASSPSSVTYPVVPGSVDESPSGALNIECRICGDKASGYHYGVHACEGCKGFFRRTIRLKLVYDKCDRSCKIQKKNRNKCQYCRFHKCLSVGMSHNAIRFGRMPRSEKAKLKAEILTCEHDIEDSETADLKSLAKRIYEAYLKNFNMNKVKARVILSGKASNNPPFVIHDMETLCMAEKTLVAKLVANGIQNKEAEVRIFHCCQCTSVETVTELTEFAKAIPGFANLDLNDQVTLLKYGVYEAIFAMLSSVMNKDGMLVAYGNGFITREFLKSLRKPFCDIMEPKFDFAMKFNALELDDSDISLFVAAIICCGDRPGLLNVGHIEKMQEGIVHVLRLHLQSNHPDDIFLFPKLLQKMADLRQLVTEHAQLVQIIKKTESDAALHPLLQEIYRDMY

Assay [7] concerns the target human Peroxisome Proliferator-activated Receptor delta (PPARd), PPARD (gene 5467) (UniProt Q03181). Nature of the assay: ATG_PPARd_TRANS: Attagene TRANS-FACTORIAL HepG2 Assay for human Peroxisome Proliferator-activated Receptor delta (PPARd) (AID 2283002). Summed up: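 Transient HepG2 transfection (multiple GAL4-UAS RTUs, chimeric receptor-Gal4); 24 h dosing; total RNA → oligo(dT) RT → PCR → 6-FAM primer extension → HpaI cut → CE. Positive direction vs DMSO.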

Sequence of Peroxisome proliferator-activated receptor gamma (Homo sapiens) (P37231 whole entry, looked up, the tested form may be a part): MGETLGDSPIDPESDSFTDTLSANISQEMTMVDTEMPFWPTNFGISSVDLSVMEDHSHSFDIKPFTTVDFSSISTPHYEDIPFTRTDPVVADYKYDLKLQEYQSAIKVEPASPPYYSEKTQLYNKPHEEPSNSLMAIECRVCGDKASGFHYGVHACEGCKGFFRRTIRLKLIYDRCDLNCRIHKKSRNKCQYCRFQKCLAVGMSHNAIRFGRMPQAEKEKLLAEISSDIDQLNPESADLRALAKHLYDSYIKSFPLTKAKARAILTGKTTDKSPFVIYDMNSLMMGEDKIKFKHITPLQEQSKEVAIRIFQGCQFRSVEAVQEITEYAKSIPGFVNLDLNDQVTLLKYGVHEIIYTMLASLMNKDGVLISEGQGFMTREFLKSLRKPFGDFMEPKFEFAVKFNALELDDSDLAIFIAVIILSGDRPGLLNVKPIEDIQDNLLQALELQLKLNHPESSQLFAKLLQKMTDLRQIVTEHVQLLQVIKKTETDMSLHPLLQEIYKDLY
Sequence of human Retinoic Acid Receptor beta (RARb), RARB (gene 5915) (P10826 whole entry, looked up, the tested form may be a part): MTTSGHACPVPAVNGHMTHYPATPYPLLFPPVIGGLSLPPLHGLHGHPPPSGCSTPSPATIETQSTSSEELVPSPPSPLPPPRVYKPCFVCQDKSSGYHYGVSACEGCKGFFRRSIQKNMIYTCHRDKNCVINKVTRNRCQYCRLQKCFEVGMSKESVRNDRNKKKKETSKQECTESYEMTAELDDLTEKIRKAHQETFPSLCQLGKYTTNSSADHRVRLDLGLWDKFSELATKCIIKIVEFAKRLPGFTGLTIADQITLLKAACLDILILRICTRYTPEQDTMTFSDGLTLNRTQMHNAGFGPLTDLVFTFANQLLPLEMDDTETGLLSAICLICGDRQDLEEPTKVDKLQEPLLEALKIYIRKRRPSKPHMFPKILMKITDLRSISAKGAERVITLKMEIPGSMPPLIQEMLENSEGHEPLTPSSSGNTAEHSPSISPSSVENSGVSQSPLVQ
Sequence of human Peroxisome Proliferator-activated Receptor delta (PPARd), PPARD (gene 5467) (Q03181 whole entry, looked up, the tested form may be a part): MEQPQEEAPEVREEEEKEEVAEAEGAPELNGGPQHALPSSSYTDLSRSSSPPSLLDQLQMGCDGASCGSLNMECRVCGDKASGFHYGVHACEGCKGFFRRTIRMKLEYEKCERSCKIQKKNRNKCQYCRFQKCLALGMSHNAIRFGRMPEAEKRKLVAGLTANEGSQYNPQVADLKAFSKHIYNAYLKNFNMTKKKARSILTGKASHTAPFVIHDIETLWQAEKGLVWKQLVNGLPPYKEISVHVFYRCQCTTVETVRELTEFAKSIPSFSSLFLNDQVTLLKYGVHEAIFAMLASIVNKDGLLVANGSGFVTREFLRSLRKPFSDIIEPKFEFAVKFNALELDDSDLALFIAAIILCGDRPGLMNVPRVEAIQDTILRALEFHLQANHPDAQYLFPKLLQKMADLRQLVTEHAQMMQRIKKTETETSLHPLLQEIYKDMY
Sequence of Retinoic acid receptor alpha (Homo sapiens) (P10276 whole entry, looked up, the tested form may be a part): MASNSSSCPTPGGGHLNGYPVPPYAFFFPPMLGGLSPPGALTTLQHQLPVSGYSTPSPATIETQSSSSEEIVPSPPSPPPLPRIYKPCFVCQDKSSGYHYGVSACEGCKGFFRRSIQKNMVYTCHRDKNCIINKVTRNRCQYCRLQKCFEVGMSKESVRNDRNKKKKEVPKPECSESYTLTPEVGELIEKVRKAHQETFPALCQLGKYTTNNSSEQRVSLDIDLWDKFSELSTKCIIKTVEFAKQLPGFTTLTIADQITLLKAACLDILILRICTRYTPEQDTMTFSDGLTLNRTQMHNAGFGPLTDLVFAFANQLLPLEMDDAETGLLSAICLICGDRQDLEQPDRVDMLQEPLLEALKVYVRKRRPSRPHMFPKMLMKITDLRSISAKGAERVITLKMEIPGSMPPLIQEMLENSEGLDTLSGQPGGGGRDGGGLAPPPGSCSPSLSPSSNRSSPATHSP

As usually defined, the AC50 is the midpoint of the concentration-response curve, whichever way the signal moves. On to `CC(C)(C)c1cc(Cc2cc(C(C)(C)C)c(O)c(C(C)(C)C)c2)cc(C(C)(C)C)c1O`, for which the outcome in assay [1], in assay [2], in assay [3] and in assay [5] was inactive. Also, the AC50 in assay [4] is 631 nM (active).
For `CC(C)OC(=O)COc1ccc(Cl)cc1Cl`, the call in assay [6], in assay [3] and in assay [5] was inactive.
Regarding `CCOC(=O)CCC(C)=O`, the result in assay [6] and in assay [4] was inactive.
For `O=C1OC(=O)c2ccc3c4c(ccc1c24)C(=O)OC3=O`, the compound was classed as inactive in assay [3] and in assay [4].
As to `COCCC(=O)OC`, the call in assay [6], in assay [3] and in assay [4] was inactive.
On to `OCCC(O)CO` (stereo not given), for which the compound was classed as inactive in assay [5].
On to `CCCCCCCCCc1ccc(OCCO)cc1`, for which the compound was classed as inactive in assay [7], in assay [3] and in assay [5]. The concentration at half-maximal activity (AC50) in assay [4] is 732 nM (active).
Regarding `COCCOCCC[Si](C)(O[Si](C)(C)C)O[Si](C)(C)C`, the compound was called inactive in assay [7], in assay [1], in assay [3] and in assay [5]. Also, the AC50 in assay [4] is 1470 nM (active).
